M1 ag parental = counter-screen for M1 agonists: effect in parental CHO-K1 cells. activation, % at 3 µM. Fluo-8 calcium fluorescence; scaled to maximal ATP response, vehicle zero. 0.48% of 360,000 active; in the data active = activation above about 15%;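 also: untransfected CHO-K1 host cells lacking M1 receptor as counterscreen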
CHO-K1 Ca antag = M1 antagonist counterscreen hit in parental CHO-K1 cells; AID 602250; ATP-induced calcium, Fluo-8 fluorescence; 0.6% of 360,000 active; inhibition, % at 3 µM;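 active = inhibition above a per-plate cutoff, the plate's mean sample inhibition plus 3 SD, cut at about 24% in these data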;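 also: 0% = DMSO plus EC80 ATP and 100% = DMSO alone without ATP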
M1 PAM = human M1 muscarinic receptor positive allosteric modulators, primary screen, CHO-K1 cells, Fluo-8 calcium fluorescence, 1536-well; Muscarinic acetylcholine receptor M1 (Homo sapiens), P11229; CHO-K1 hM1, ACh EC20; 0% = ACh EC20, 100% = maximal ACh; activation, % at 3 µM; 0.088% of 360,000 active; AID 588819, 2011; in the data active = activation above about 19%, passing the limit was not always enough
Target sequence (P11229 whole entry, looked up): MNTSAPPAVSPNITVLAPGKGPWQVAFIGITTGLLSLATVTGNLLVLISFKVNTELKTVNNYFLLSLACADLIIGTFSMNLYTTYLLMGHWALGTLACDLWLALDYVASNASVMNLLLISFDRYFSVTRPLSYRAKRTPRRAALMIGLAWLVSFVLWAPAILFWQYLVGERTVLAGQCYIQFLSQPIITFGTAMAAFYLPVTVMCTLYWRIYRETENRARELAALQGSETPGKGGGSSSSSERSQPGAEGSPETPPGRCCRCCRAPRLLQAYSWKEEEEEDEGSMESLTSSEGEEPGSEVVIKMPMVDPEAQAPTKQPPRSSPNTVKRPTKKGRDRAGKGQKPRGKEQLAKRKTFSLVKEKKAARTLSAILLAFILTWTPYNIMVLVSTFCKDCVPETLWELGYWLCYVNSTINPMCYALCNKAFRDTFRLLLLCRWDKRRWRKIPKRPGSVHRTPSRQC
M1 PAM parental = nonselective calcium activators in parental CHO-K1 cells, primary screen, counter-screen for M1 PAM project, cell-based, Fluo-8 calcium fluorescence, full deck, 1536-well; 0.02% of 360,000 active; ATP EC20; 0% at ATP EC20, 100% at ATP max; activation, % at 3 µM; AID 602247, 2012;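 active = activation above the run cutoff, the mean activation of all test compounds plus 3 SD, cut at about 40% in these data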;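 also: peak over basal fluorescence ratio in a 140 s read after ATP addition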
CHRM1 agonist = human M1 muscarinic receptor agonists, primary screen, Fluo-8 calcium fluorescence, CHO-K1 cells, HTS | CHO-K1 hM1, agonist mode; 0% DMSO, 100% acetylcholine EC100 | 0.33% of 360,000 active | Muscarinic acetylcholine receptor M1 (Homo sapiens), P11229 | activation, % at 3 µM | AID 588814, 2011;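 active = activation above the run's mean compound activation plus 3 SD, cut at about 16% in these data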;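 also: peak over basal fluorescence ratio within a 140 s kinetic read after compound addition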
M1 antag = human M1 muscarinic receptor antagonists, primary screen, CHO-K1 cells, Fluo-8 calcium fluorescence, 1536-well. inhibition, % at 3 µM. 1.3% of 360,000 active. CHO-K1 hM1, ACh EC80 antagonist;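 active = percent inhibition above its own plate's cutoff, namely the mean of that plate's compound wells plus 3 SD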;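 also: peak over basal fluorescence ratio during 140 s after agonist addition; 0% = ACh EC80 plus DMSO and 100% = DMSO alone without agonist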
Active calls of the source: *. An excerpt weighted towards active compounds, which were near 2.4% of everything screened.

Screening C1CCC2CCCCC2C1 (stereo not given) returned M1 ag parental 0, CHO-K1 Ca antag -6, M1 PAM 3, M1 PAM parental -8, CHRM1 agonist -1 and M1 antag -6.
Screening CCCn1cc(CN2CCCC(C(=O)c3cccc(OC)c3)C2)c(C)n1 (stereo not given) returned M1 ag parental 0, CHO-K1 Ca antag 4, M1 PAM -30, M1 PAM parental -1, CHRM1 agonist -12 and M1 antag 24.
Screening COC(=O)C1=C(c2cccc(OCc3ccccc3)c2)C[C@@H]2CC[C@H]1N2C(=O)NCc1ccc(F)cc1 returned M1 ag parental 0, CHO-K1 Ca antag -6, M1 PAM -34, M1 PAM parental -2, CHRM1 agonist -13 and M1 antag 38*.
Clc1ccc(OCC#CCN2CCCC2)cc1 was read as M1 ag parental 1, CHO-K1 Ca antag -9, M1 PAM -29, M1 PAM parental 10, CHRM1 agonist -15 and M1 antag 32*.
`O=C(c1cc(Cl)cc(Cl)c1)N1Cc2ccccc2-n2nncc2C1` gave M1 ag parental 3, CHO-K1 Ca antag -7, M1 PAM 5, M1 PAM parental 20, CHRM1 agonist -2 and M1 antag -9.
For Clc1ccc2c(c1)C(c1ccccc1Cl)=NCc1nnc(N3CCN(CCSc4ccccc4)CC3)n1-2 the results were M1 ag parental 0, CHO-K1 Ca antag -9, M1 PAM 8, M1 PAM parental 17, CHRM1 agonist 1 and M1 antag -3.
Screening O=c1[nH]c2ccccc2n1C1CCN(C(c2ccccc2OC(F)(F)F)c2nnnn2-c2ccc3c(c2)OCCO3)CC1 (stereo not given) returned M1 ag parental 20*, CHO-K1 Ca antag -18, M1 PAM 1, M1 PAM parental 33, CHRM1 agonist 3 and M1 antag -16.
`CCn1cc(CN2CCCC(C(=O)c3cccc(OC)c3)C2)c(C)n1` (stereo not given) gave M1 ag parental 1, CHO-K1 Ca antag 2, M1 PAM -34, M1 PAM parental -10, CHRM1 agonist -13 and M1 antag 50*.
Screening O=C(c1ccc(Cl)cc1)C1CCCN(Cc2cccc3cccnc23)C1 (stereo not given) returned M1 ag parental 9, CHO-K1 Ca antag -18, M1 PAM -24, M1 PAM parental 16, CHRM1 agonist -4 and M1 antag 58*.
For CN1CCc2nc(N)c(C#N)c(-c3ccccc3)c2C1 the results were M1 ag parental 0, CHO-K1 Ca antag -14, M1 PAM -20, M1 PAM parental 1, CHRM1 agonist -8 and M1 antag 34*.
`Cn1nnc(CC[N+](C)(C)C)n1` gave M1 ag parental 15*, CHO-K1 Ca antag 11, M1 PAM -22, M1 PAM parental -1, CHRM1 agonist 73* and M1 antag 77*.
`CCOC(=O)c1cccc(-[n+]2c(-c3ccccc3)cc(-c3ccccc3)cc2-c2ccccc2)c1` gave M1 ag parental 0, CHO-K1 Ca antag -17, M1 PAM -22, M1 PAM parental -2, CHRM1 agonist -13 and M1 antag 30.
`O=C(COc1ccccc1Cl)N1CCCC(N2CCN(c3ccc(F)cc3)CC2)C1` (stereo not given) gave M1 ag parental 15*, CHO-K1 Ca antag 15, M1 PAM -3, M1 PAM parental 7, CHRM1 agonist -2 and M1 antag 0.
`O=C(Cc1ccccc1)N1CCN(Cc2ccc([N+](=O)[O-])cc2)CC1` gave M1 ag parental 0, CHO-K1 Ca antag 15, M1 PAM -11, M1 PAM parental -13, CHRM1 agonist -5 and M1 antag 17.

Screening results deposited in PubChem BioAssay by The Scripps Research Institute Molecular Screening Center.
